“And” between values parts separate entries of the source, which are not always exact repeats. Identical values can stand only once. About 83,000 compounds went through this panel and 20% of them were active in at least one assay; those are over-represented in the sample as a whole.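 Single-concentration screen, 48 h exposure, 96-well plates. Endpoint: percent growth. Below 10 = active.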 The source made the active and inactive calls.
Experiments:
Assay in all cases: NCI-60 one-dose screen, 48 h (100 = growth as untreated, 0 = no growth, -100 = all killed)
Details in all cases: 10 µM unless noted
NCI/ADR-RES ovarian = test system: NCI/ADR-RES ovarian
T-47D breast = test system: T-47D breast
BT-549 breast = test system: BT-549 breast
MDA-MB-435 melanoma = test system: MDA-MB-435 melanoma
SW-620 colon = test system: SW-620 colon
MCF7 breast = test system: MCF7 breast
HCT-116 colon = test system: HCT-116 colon
HCC-2998 colon = test system: HCC-2998 colon
KM12 colon = test system: KM12 colon

Measured: growth

N#CC(C#N)=Cc1cccc(F)c1
inactive: NCI/ADR-RES ovarian 107% | T-47D breast 105% | BT-549 breast 111% | MDA-MB-435 melanoma 107% | SW-620 colon 109% | MCF7 breast 101% | HCT-116 colon 108% | HCC-2998 colon 110% | KM12 colon 108%

CC(C)c1cccc(C(C)C)c1O
inactive: NCI/ADR-RES ovarian 108% and 106% | T-47D breast 95% and 93.2% | BT-549 breast 104% and 97.8% | MDA-MB-435 melanoma 104% and 100% | SW-620 colon 106% and 112% | MCF7 breast 91.1% | HCT-116 colon 101% and 95.8% | HCC-2998 colon 105% and 115% | KM12 colon 111% and 105%

CC(C)CCC1C(=O)NC(=O)NC1=O
inactive: NCI/ADR-RES ovarian 105% | T-47D breast 78.6% | BT-549 breast 100% | MDA-MB-435 melanoma 99.7% | SW-620 colon 91.8% | MCF7 breast 88.8% | HCT-116 colon 98.1% | HCC-2998 colon 107% | KM12 colon 98.5%

CC(=O)c1cccc(S(=O)(=O)F)c1
inactive: NCI/ADR-RES ovarian 96.9% | T-47D breast 110% | BT-549 breast 88.8% | MDA-MB-435 melanoma 97.8% | SW-620 colon 105% | MCF7 breast 96.8% | HCT-116 colon 92.1% | HCC-2998 colon 95.2% | KM12 colon 105%

Cc1cc[n+](CCc2ccccc2)cc1
inactive: NCI/ADR-RES ovarian 91.2% and 111% | T-47D breast 95.4% and 101% | BT-549 breast 104% and 107% | MDA-MB-435 melanoma 102% and 104% | SW-620 colon 101% and 117% | MCF7 breast 101% and 104% | HCT-116 colon 91.2% and 103% | HCC-2998 colon 85.8% and 102% | KM12 colon 105% and 107%

NC(N)=NC(N)=Nc1ccc(Cl)cc1
inactive: NCI/ADR-RES ovarian 113% | T-47D breast 109% | BT-549 breast 104% | MDA-MB-435 melanoma 101% | SW-620 colon 102% | MCF7 breast 103% | HCT-116 colon 109% | HCC-2998 colon 107% | KM12 colon 112%

CC12CCC3C(CCC4CC(O)CCC43C)C1CCC2=O (configuration not stated)
inactive: NCI/ADR-RES ovarian 163% | T-47D breast 113% | BT-549 breast 113% | MDA-MB-435 melanoma 97.7% | SW-620 colon 109% | MCF7 breast 116% | HCT-116 colon 88.6% | HCC-2998 colon 99.2% | KM12 colon 98.9%

CC[C@H](C)[C@H](NC(=O)[C@H]1CCCCN1C)C(=O)N(C)[C@H](C[C@@H](OC(C)=O)c1cccc(C(=O)N[C@@H](Cc2ccccc2)C[C@H](C)C(=O)OC)n1)C(C)C
inactive: NCI/ADR-RES ovarian 13.4% | T-47D breast 63.6% | SW-620 colon 24.6% | MCF7 breast 12.7% | HCC-2998 colon 15.4%
active: BT-549 breast -22.5% | MDA-MB-435 melanoma -29.2% | HCT-116 colon -5.08% | KM12 colon 4.26%

C=CCOC(=O)C(Br)CC (configuration not stated)
inactive: NCI/ADR-RES ovarian 107% | T-47D breast 95.8% | BT-549 breast 111% | MDA-MB-435 melanoma 109% | SW-620 colon 104% | MCF7 breast 103% | HCT-116 colon 104% | HCC-2998 colon 101% | KM12 colon 112%

O=[N+]([O-])c1cc(Cl)c(Cl)cc1Cl
inactive: NCI/ADR-RES ovarian 102% and 104% | T-47D breast 107% and 108% | BT-549 breast 121% and 119% | MDA-MB-435 melanoma 101% and 107% | SW-620 colon 100% and 105% | MCF7 breast 99% and 113% | HCT-116 colon 107% and 106% | HCC-2998 colon 94.2% and 118% | KM12 colon 109% and 113%

N#CCc1ccc(CC#N)cc1
inactive: NCI/ADR-RES ovarian 110% | T-47D breast 87.5% | BT-549 breast 95.9% | MDA-MB-435 melanoma 102% | SW-620 colon 96.7% | MCF7 breast 91.4% | HCT-116 colon 98.6% | HCC-2998 colon 108% | KM12 colon 102%

CCC(Br)(CC)C(=O)NC(N)=O
inactive: NCI/ADR-RES ovarian 116% | T-47D breast 101% | BT-549 breast 108% | MDA-MB-435 melanoma 102% | SW-620 colon 110% | MCF7 breast 94.6% | HCT-116 colon 93% | HCC-2998 colon 105% | KM12 colon 104%

C[C@]12CCc3nc(-c4ccc(O)c(O)c4)sc3C1=CC[C@@H]1[C@@H]2CC[C@]2(C)C(=O)CC[C@@H]12
inactive: NCI/ADR-RES ovarian 73.7% | T-47D breast 69% | BT-549 breast 58.1% | MDA-MB-435 melanoma 71.3% | SW-620 colon 55.4% | MCF7 breast 48.4% | HCT-116 colon 26% | HCC-2998 colon 99.2% | KM12 colon 90.8%
